Assay results taken from PubChem BioAssay AID1053205 (Broad Institute, 2014).
Measured potencies and affinities stand elsewhere. Results filed as inconclusive are left out. Active and inactive are the calls of the source.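 The calls were made as follows: active = compounds lowering the FRET ratio whose fitted half-maximal concentration is at most twice their top tested dose; inconclusive = flat partial drop between 30 and 70 percent, or bad fit; inactive = the rest.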

Biological target: Voltage-dependent L-type calcium channel subunit alpha-1D (Homo sapiens) (UniProt Q01668)
Sequence (Q01668 whole entry, looked up, the tested form may be a part): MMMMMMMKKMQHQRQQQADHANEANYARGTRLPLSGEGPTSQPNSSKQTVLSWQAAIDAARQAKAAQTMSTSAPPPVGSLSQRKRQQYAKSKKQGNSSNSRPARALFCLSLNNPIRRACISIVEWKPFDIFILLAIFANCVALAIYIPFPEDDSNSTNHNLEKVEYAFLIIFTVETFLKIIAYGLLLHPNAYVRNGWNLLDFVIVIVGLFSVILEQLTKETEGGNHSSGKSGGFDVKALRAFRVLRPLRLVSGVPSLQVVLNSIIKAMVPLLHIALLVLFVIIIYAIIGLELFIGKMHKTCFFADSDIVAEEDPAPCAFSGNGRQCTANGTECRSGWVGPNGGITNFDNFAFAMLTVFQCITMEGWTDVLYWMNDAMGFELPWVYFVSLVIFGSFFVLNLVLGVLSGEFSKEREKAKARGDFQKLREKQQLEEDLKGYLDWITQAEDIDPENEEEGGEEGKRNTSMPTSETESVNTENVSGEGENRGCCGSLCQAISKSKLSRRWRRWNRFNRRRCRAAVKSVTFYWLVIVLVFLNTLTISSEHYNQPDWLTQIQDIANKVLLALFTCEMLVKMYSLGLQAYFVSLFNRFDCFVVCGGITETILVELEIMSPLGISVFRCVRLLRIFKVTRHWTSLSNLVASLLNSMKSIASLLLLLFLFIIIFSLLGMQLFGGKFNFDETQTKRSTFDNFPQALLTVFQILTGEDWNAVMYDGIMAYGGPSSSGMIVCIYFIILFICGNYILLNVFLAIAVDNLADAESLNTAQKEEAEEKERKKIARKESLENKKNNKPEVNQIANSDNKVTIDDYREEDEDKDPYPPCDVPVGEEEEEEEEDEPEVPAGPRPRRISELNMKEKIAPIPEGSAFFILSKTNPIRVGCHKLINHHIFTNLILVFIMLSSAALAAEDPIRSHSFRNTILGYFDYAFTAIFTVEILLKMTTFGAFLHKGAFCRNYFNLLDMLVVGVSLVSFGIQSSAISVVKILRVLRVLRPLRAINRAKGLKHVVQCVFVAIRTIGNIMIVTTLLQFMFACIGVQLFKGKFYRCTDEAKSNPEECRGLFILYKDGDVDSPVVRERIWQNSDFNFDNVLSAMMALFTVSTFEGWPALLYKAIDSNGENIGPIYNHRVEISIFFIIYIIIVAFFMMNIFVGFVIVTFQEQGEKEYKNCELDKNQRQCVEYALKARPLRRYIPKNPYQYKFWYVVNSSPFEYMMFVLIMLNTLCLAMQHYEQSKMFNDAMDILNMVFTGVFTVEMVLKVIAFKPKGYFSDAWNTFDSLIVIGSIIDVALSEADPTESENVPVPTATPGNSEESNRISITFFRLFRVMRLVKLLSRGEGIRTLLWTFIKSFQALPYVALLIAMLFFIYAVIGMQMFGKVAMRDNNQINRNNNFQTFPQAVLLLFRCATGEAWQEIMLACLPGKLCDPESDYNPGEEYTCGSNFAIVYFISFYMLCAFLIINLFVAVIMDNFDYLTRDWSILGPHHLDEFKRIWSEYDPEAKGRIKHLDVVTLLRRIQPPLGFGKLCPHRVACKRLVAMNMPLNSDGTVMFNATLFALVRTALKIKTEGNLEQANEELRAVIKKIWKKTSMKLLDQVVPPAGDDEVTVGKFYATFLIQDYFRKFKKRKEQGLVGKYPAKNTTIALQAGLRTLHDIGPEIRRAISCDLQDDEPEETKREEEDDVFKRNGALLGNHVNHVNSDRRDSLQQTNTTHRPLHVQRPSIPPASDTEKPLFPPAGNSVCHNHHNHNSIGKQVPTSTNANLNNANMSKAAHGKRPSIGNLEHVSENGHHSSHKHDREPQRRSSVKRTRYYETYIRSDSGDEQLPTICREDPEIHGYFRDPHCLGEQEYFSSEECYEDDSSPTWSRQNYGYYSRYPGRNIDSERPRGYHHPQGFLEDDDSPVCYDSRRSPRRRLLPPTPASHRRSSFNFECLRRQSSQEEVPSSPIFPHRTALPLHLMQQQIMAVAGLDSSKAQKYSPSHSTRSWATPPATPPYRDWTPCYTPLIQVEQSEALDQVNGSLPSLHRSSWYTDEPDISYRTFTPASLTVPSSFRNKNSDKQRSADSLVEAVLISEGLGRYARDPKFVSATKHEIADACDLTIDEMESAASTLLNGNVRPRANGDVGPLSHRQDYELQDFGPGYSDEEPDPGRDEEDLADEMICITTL
Assay: disruptors of CaV1.3 IQ/ICDI domain association – cell-based, HEK293, YFP-IQ/CFP-ICDI FRET, cherry-picks, dose response (AID 1053205)
Settings: HEK293 YFP-IQ/CFP-ICDI FRET ratio, 10 min; series mostly up to 35 µM

Row | Structure (SMILES) | outcome
1 | CC(C)OP(=O)(O)NC(=O)c1ccccc1 | inactive
2 | N#CC1=C(N)Oc2cc(O)ccc2C1c1ccc2c(c1)OCO2 (configuration not stated) | inactive
